Experimental findings from PubChem BioAssay (NCI) are described below.

This is part of a sample that, as a whole, favours compounds with a hit. Of some 83,000 tested, about 20% had one in any assay.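 Activity criterion: percent growth below 10, measured after cells in 96-well plates were exposed to a single compound concentration for 48 hours.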 Calls of active or inactive are those of the source.

For this experiment, the system named is SNB-75 CNS. Put plainly: NCI-60 one-dose screen, 48 h (100 = growth as untreated, 0 = no growth, -100 = all killed). To be noted: 10 µM unless noted. The protocol: Growth inhibition of the SNB-75 human tumor cell line is measured as a screen for anti-cancer activity. Cells are grown in 96 well plates and exposed to the test compound for 48 hours. Compounds are tested at a single concentration, which is 10^-5 M for most compounds. The reported endpoint is percent growth (GI% or GIPRCNT), where numbers from 0 - 100% represent growth inhibition, and numbers from -100% - 0 represent cell death. For example, a value of 40 represents 60% growth inhibition. A value of 0 means no net growth occurred over the course of the experiment. A value of -40 indicates 40% of cells at the beginning of the experiment died by the end of the experiment. A value of -100 means all cells are dead at the end of the experiment.
NCI-60 Human Tumor Cell Lines Screen was performed using the standard one-dose NCI protocol, which is described in more detail at https://dtp.cancer.gov/discovery_development/nci-60/default.htm.
Compounds with GIPRCNT values below 10 were considered active. Activity score was based on GIPRCNT using the following formula: […]
Score is 0 for GIPRCNT values of 100 or above, 50 for GIPRCNT values of 0, and 100 for GIPRCNT values of -100.
`O=C(CCCCCNC(=O)c1cc(=O)c(O)co1)Nc1ccccc1`: the growth was 82.7% (inactive).

Take `COc1cccc(C(=O)NNc2nc(Cl)nc(Cl)n2)c1`: the growth was 87.4% (inactive).

With `C#CCO[C@H]1CC(CC#C)(CC#C)C(=O)[C@@H]2[C@H]1[C@H]1C[C@@H]3[C@@]4(C)CCC[C@@](C)(C(=O)OC)[C@@H]4CC[C@@]23C=C1C(C)C`, the growth is 93.9% (inactive).

In the case of `Clc1ccccc1-c1cnn2cc(-c3ccccc3)cnc12`, the growth was 74.2% (inactive).

For `CCCn1nc(C(=O)N(C)Cc2ccccc2)c2c1CCC(N1CCc3ccccc31)C2` (stereo not given), the growth was 100% (inactive).

For the compound `Clc1ccc(-c2cc(-c3ccccc3)nc(NCCNc3ccnc4cc(Cl)ccc34)n2)cc1`, the growth is 75.7% (inactive).

Consider `CCN1C2CCC1/C(=C\c1ccc(F)cc1)C(=O)/C2=C/c1ccc(F)cc1`, for which the growth is 40.6% (inactive).

For `CCN(CC)Cc1cc(Nc2ccnc3cc(Cl)ccc23)ccc1O`, the growth was 83.4% (inactive).

As for `CC1=C(C(=O)Nc2ccccc2)C(c2ccc3c(c2)OCO3)NC(=S)N1` (stereo not given), the growth was 107% (inactive).

Turning to `CN1CCN(Cc2ccc(NC(=O)c3cncc(C#Cc4cnc5ccc(Cl)nn45)c3)cc2C(F)(F)F)CC1`, the growth is -52.4% (active).

`CN1CCN(Cc2ccc(NC(=O)c3cncc(C#Cc4cnc(N)c5ccc(F)cc45)c3)cc2C(F)(F)F)CC1`: the growth was -3.01% (active).

As for `CC1=C(CCC(C)NCc2ccc(OCCCN3CCCCC3)cc2)C(C)(C)CCC1` (stereo not given), the growth is -59.7% (active).

On to `COc1ccc(C[n+]2c3ccccc3n3c4ccc(N)cc4ccc32)c(OC)c1OC`, for which the growth was 61.4% (inactive).

`CC1=C2[C@@H](CC1)[C@]1(C)O[C@@](c3ccccc3)(C[C@H]1OC(=O)CO)[C@H]2OC(=O)/C=C/c1ccccc1`: the growth is -50.7% (active).

Turning to `CCOC(=O)c1nn(CC(O)c2ccccc2)c(NC(=O)Nc2cccc(F)c2)c1C` (stereo not given), the growth was 108% (inactive).

`N=C(N)c1ccc(-c2ccc(-c3cc(Cl)cc(Cl)c3)s2)nc1`: the growth was 105% (inactive).

For `Cc1cccc[n+]1C1c2ccccc2-c2ccccc21`, the growth was 94.1% (inactive).

In the case of `N#Cc1cncc(-c2ccc3ncnc(Nc4cccc(Cl)c4)c3c2)c1`, the growth was 65.5% (inactive).

`CN(Cc1cnc2nc(N)nc(N)c2n1)c1ccc(C(=O)NC(CCC(=O)O)C(=O)O)cc1Br` (stereo not given): the growth was 54.5% (inactive).

On to `[2H]C([2H])([2H])Oc1ccc(F)cc1/C=C/C(=O)/C=C(/C=C/c1cc(F)ccc1OC([2H])([2H])[2H])OB(F)F`, for which the growth is 94% (inactive).

With `Cc1cn(-c2cc(NC(=O)c3cncc(C#Cc4c(N)ncc5ccc(F)cc45)c3)cc(C(F)(F)F)c2)cn1`, the growth is 76.8% (inactive).

Consider `O=C(O)c1cn(C2CC2)c2cc(N3CCN(C(=O)Nc4nc(-c5ccc(Br)cc5)cs4)CC3)c(F)cc2c1=O`, for which the growth was 24% (inactive).

On to `COC(=O)C(Cc1ccccc1)NC(=O)c1ccc(NC(=O)c2[nH]c(C)c(Cl)c2Cl)c(OC(C)C)c1` (stereo not given), for which the growth is 62.6% (inactive).

For `C/C(=N\O)c1ccc(NC(=O)CSc2nnc(-c3cc(-c4ccc(S(C)(=O)=O)cc4)nc4ccccc34)n2-c2ccccc2)cc1`, the growth was 57% (inactive).

In the case of `COc1ccc2c(c1)c(/C(O)=C1\COC(=O)C1=O)cn2Cc1ccc(F)cc1`, the growth is 104% (inactive).

Take `CN(C)CCCC1(c2ccc(F)cc2)OCc2cc(-c3cc4ccccc4s3)ccc21` (stereo not given): the growth is 25.2% (inactive).

For `CN1CCN(Cc2ccc(NC(=O)c3cncc(C#Cc4cnc(N)c5ncccc45)c3)cc2C(F)(F)F)CC1`, the growth was -76.8% (active).

As for `O=c1ccc(=O)n(-c2nc(-c3ccc([N+](=O)[O-])cc3)cs2)[nH]1`, the growth was 92% (inactive).

In the case of `O=C(Nc1cnc(Nc2ccc(N3CCOCC3)nc2)nc1Oc1ccc(C(F)(F)F)cc1)c1ccncc1`, the growth is 89.8% (inactive).

For the compound `COc1ccc(/C=C/c2ccc3ccccc3n2)c(OC)c1`, the growth is 78% (inactive).

For the compound `Cc1ccc2c(=O)cc(C(=O)Nc3sc4c(c3C(=O)NCc3cccnc3)CCCC4)oc2c1C`, the growth was 91.7% (inactive).

With `Oc1c(CN2CCOCC2)cc(COCc2ccccc2)c2cccnc12`, the growth is 49.5% (inactive).

`N#CC1=C(N)Oc2ccc3ccccc3c2C1c1ccc([N+](=O)[O-])cc1` (stereo not given): the growth is 61.7% (inactive).

For the compound `CCOC(=O)C1=C(C)C(Cl)=N/C1=C\c1[nH]c(Cl)c(C)c1C(=O)OCC`, the growth was 84.5% (inactive).

With `CCOC(=O)/C=C1\S/C(=N\Nc2cc(=O)[nH]c3ccccc23)N(c2ccccc2)C1=O`, the growth is 80.1% (inactive).

As to `Cc1ccc2nc(/C(C#N)=C(/CCCO)NC(Cc3ccccc3)C(=O)OCc3ccccc3)[nH]c(=O)c2c1` (stereo not given), the growth was 113% (inactive).

Turning to `CN(Cc1ccccc1)c1nc(Cl)c(C2CC(c3ccccc3)=NN2c2ccccc2)s1` (stereo not given), the growth was 82.3% (inactive).

For the compound `Cc1ncc(C(=O)Nc2ccc(CN3CCN(C)CC3)c(C(F)(F)F)c2)cc1C#Cc1cnc(N)c2ncccc12`, the growth was 50.9% (inactive).

As for `CN1CCN(CCOc2ccc(-c3cnc4c(-c5ccc(F)cc5)cnn4c3)cc2)CC1`, the growth is 68% (inactive).

As to `O=C(Nc1ncc(Cc2cc(C(F)(F)F)ccc2Cl)s1)c1cccs1`, the growth is 72% (inactive).
